Experimental data published in PubChem BioAssay (Tox21).
Several values for one entry are separate records, joined by “and”; a condition that tells them apart may be missing. Identical values can stand only once. Inconclusive results are not listed. A call without a number means that no potency is given here. More than one record can exist for a structure, and the calls need not agree. Activity calls are given as the source filed them. Calls follow the shape of the dose curve; as a rule, active = well fitted curve in the direction sought with a large enough effect in the repeat runs; inconclusive = weak or mixed curves; inactive = no such curve, though single readings can be large; an effect the other way counts as inactive or inconclusive.

Legend:
[1] = A CellTox Green Cytotoxicity Assay to monitor cytotoxicity in HEK293 cells - 40 hour (AID 1224871); also: nearly all actives have a fitted effect of over 45% in size; also: potency is read from the fitted curve at half-maximal effect
Method in brief: (§1)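 Each value comes from one timepoint of a single continuous run in which HEK293 cells with CellTox Green were exposed to compound for up to 40 h at 37 C, dye fluorescence rising with cell death.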

[2] = qHTS RealTime-Glo MT Cell Viability Assay in HEK293 cells - 16 hour (AID 1224872); also: nearly all actives have a fitted effect of over 50% in size; also: potency is read from the fitted curve at half-maximal effect; as to activity change, negative = cytotoxicity: top concentration of the series differs between compounds
Method in brief: (§2)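 HEK293 cells seeded with NanoLuc/prosubstrate reagent, rested 5 h at 37 C, then dosed and kept at 37 C up to 40 h. Nonlytic real-time luminescence from viable cells read at 0, 8, 16, 24, 32 and 40 h.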

[3] = qHTS RealTime-Glo MT Cell Viability Assay in HepG2 cells - 8 hour (AID 1224873); also: nearly all actives have a fitted effect of over 55% in size
Method in brief: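 Real-time viability: cells seeded at 600 per well together with NanoLuc and cell-permeant prosubstrate, compounds added after 5 h incubation. Luminescence tracked at 0, 8, 16, 24, 32 and 40 h of exposure.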

[4] = qHTS RealTime-Glo MT Cell Viability Assay in HEK293 cells - 40 hour (AID 1224874); details: RealTime-Glo luminescence; max response: stronger effect = lower value; also: nearly all actives have a fitted effect of over 50% in size; also: potency is read from the fitted curve at half-maximal effect
Method in brief: (§3)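 qHTS format; HEK293 cells with NanoLuc/prosubstrate reagent, 37 C/5% CO2 for 5 h pre-dosing; compounds 23 nL in DMSO; luminescence at each time point reflects viable cells.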

[5] = A CellTox Green Cytotoxicity Assay to monitor cytotoxicity in HepG2 cells - 16 hour (AID 1224876); also: nearly all actives have a fitted effect of over 45% in size
Method in brief: (§4)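 Continuous culture of HepG2 cells with a membrane-impermeant DNA dye; rising fluorescence marks dead cells. Compound exposure lasted up to 40 h at 37 C, with reads every 8 h from 0 h.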

[6] = qHTS RealTime-Glo MT Cell Viability Assay in HepG2 cells - 32 hour (AID 1224877); also: nearly all actives have a fitted effect of over 55% in size
Method in brief: (§5)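 HepG2 cells (600/well) were dispensed with RealTime-Glo reagents, incubated 5 h at 37 °C, then treated with compounds in DMSO for up to 40 h. Nonlytic NanoLuc luminescence reflecting viable cells was read at each stated time point.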

[7] = A CellTox Green Cytotoxicity Assay to monitor cytotoxicity in HepG2 cells - 24 hour (AID 1224878); also: nearly all actives have a fitted effect of over 45% in size
Method in brief: as §4

[8] = A CellTox Green Cytotoxicity Assay to monitor cytotoxicity in HepG2 cells - 40 hour (AID 1224879); also: nearly all actives have a fitted effect of over 40% in size; also: potency is read from the fitted curve at half-maximal effect
Method in brief: as §4

[9] = qHTS RealTime-Glo MT Cell Viability Assay in HEK293 cells - 0 hour (AID 1224880); also: top concentration of the series differs between compounds; nearly all actives have a fitted effect of over 45% in size
Method in brief: as §3

[10] = A CellTox Green Cytotoxicity Assay to monitor cytotoxicity in HEK293 cells - 32 hour (AID 1224881); also: nearly all actives have a fitted effect of over 40% in size; also: potency is read from the fitted curve at half-maximal effect
Method in brief: as §1

[11] = A CellTox Green Cytotoxicity Assay to monitor cytotoxicity in HepG2 cells - 0 hour (AID 1224882); also: nearly all actives have a fitted effect of over 35% in size
Method in brief: as §4

[12] = A CellTox Green Cytotoxicity Assay to monitor cytotoxicity in HepG2 cells - 32 hour (AID 1224883); also: nearly all actives have a fitted effect of over 50% in size; also: potency is read from the fitted curve at half-maximal effect
Method in brief: as §4

[13] = A CellTox Green Cytotoxicity Assay to monitor cytotoxicity in HEK293 cells - 8 hour (AID 1224884); also: nearly all actives have a fitted effect of over 35% in size
Method in brief: as §1

[14] = qHTS RealTime-Glo MT Cell Viability Assay in HepG2 cells - 16 hour (AID 1224885); also: nearly all actives have a fitted effect of over 50% in size
Method in brief: as §5

[15] = qHTS RealTime-Glo MT Cell Viability Assay in HEK293 cells - 24 hour (AID 1224886); also: nearly all actives have a fitted effect of over 50% in size; also: potency is read from the fitted curve at half-maximal effect; as to activity change, negative = cytotoxicity: top concentration of the series differs between compounds
Method in brief: as §2

[16] = qHTS RealTime-Glo MT Cell Viability Assay in HEK293 cells - 8 hour (AID 1224887)
Method in brief: as §3

[17] = A CellTox Green Cytotoxicity Assay to monitor cytotoxicity in HEK293 cells - 16 hour (AID 1224888); also: nearly all actives have a fitted effect of over 35% in size
Method in brief: as §1

[18] = qHTS RealTime-Glo MT Cell Viability Assay in HepG2 cells - 0 hour (AID 1224889); also: nearly all actives have a fitted effect of over 50% in size
Method in brief: as §5

[19] = A CellTox Green Cytotoxicity Assay to monitor cytotoxicity in HepG2 cells - 8 hour (AID 1224890); also: nearly all actives have a fitted effect of over 45% in size
Method in brief: as §4

[20] = A CellTox Green Cytotoxicity Assay to monitor cytotoxicity in HEK293 cells - 24 hour (AID 1224875)
Method in brief: as §1

Structure (SMILES): O=[Se](O)O
- Potency [1]: 30.9 µM (active)
- cytotoxicity increase [1]: -7.57% [at 15.8 µM] (inactive)
- Potency [2]: inactive
- Potency [3]: inactive
- Potency [4]: 17.4 µM (active)
- Potency [5]: inactive
- activity change, negative = cytotoxic [6]: -0.276% [at 15.8 µM] (inactive)
- cytotoxicity [7]: 4.65% [at 15.8 µM] (inactive)
- Potency [8]: 24.6 µM (active)
- cytotoxicity increase [8]: 15.7% [at 15.8 µM] (inactive)
- Potency [9]: inactive
- Potency [10]: 39 µM (active)
- cytotoxicity increase [10]: -8.61% [at 15.8 µM] (inactive)
- Potency [11]: inactive
- Potency [12]: 24.6 µM (active)
- cytotoxicity increase [12]: 9.15% [at 15.8 µM] (inactive)
- Potency [13]: inactive
- Potency [14]: inactive
- activity change, negative = cytotoxicity [15]: -26.2% [at 15.8 µM] (inactive)
- Potency [16]: inactive
- Potency [17]: inactive
- Potency [18]: inactive
- Potency [19]: inactive

Structure (SMILES): Cc1ccc([N+](=O)[O-])c(C)c1
- Potency [1]: 24.6 µM (active) and inactive
- Potency [2]: 38.9 µM (active) and inactive
- Potency [3]: inactive
- Potency [4]: 38.9 µM (active)
- max response [4]: -10.8% (inactive)
- Potency [20]: inactive
- Potency [5]: inactive
- Potency [6]: inactive
- Potency [7]: inactive
- Potency [8]: 17.4 µM (active) and inactive
- Potency [9]: inactive
- Potency [11]: inactive
- Potency [12]: 17.4 µM (active) and inactive
- Potency [13]: inactive
- Potency [14]: inactive
- Potency [15]: 38.9 µM (active) and inactive
- Potency [16]: inactive
- Potency [17]: inactive
- Potency [18]: inactive
- Potency [19]: inactive

Structure (SMILES): Cc1cccc(Nc2ccccc2C(=O)O)c1C
- Potency [1]: inactive
- Potency [2]: inactive
- Potency [3]: inactive
- max response [4]: -11.8% (inactive) and 1.92% (inactive)
- Potency [20]: inactive
- Potency [5]: inactive
- Potency [6]: inactive
- Potency [7]: inactive
- Potency [8]: inactive
- Potency [9]: inactive
- Potency [10]: inactive
- Potency [11]: inactive
- Potency [12]: inactive
- Potency [13]: inactive
- Potency [14]: inactive
- Potency [15]: inactive
- Potency [16]: inactive
- Potency [17]: inactive
- Potency [18]: inactive
- Potency [19]: inactive

Structure (SMILES): C=CC(=O)OCCCC
- Potency [1]: inactive
- Potency [2]: inactive
- Potency [3]: inactive
- max response [4]: 6.68% (inactive) and 3.94% (inactive)
- Potency [20]: inactive
- Potency [5]: inactive
- Potency [6]: inactive
- Potency [7]: inactive
- Potency [8]: inactive
- Potency [9]: inactive
- Potency [10]: inactive
- Potency [11]: inactive
- Potency [12]: inactive
- Potency [13]: inactive
- Potency [14]: inactive
- Potency [15]: inactive
- Potency [16]: inactive
- Potency [17]: inactive
- Potency [18]: inactive
- Potency [19]: inactive

Structure (SMILES): Nc1ccc2c(c1)C(=O)c1ccccc1C2=O
- Potency [1]: 30.3 µM (active) and inactive
- Potency [2]: inactive
- Potency [3]: inactive
- max response [4]: -23.1% (inactive) and -12.6% (inactive)
- Potency [20]: inactive
- Potency [5]: inactive
- Potency [6]: inactive
- Potency [7]: inactive
- Potency [8]: inactive
- Potency [9]: inactive
- Potency [10]: inactive
- Potency [11]: inactive
- Potency [12]: inactive
- Potency [13]: inactive
- Potency [14]: inactive
- Potency [15]: inactive
- Potency [16]: inactive
- Potency [17]: inactive
- Potency [18]: inactive
- Potency [19]: inactive

Structure (SMILES): C=CCNCC=C
- Potency [1]: inactive
- Potency [2]: inactive
- Potency [3]: inactive
- max response [4]: 4.5% (inactive) and 4.18% (inactive)
- Potency [20]: inactive
- Potency [5]: inactive
- Potency [6]: inactive
- Potency [7]: inactive
- Potency [8]: inactive
- Potency [9]: inactive
- Potency [10]: inactive
- Potency [11]: inactive
- Potency [12]: inactive
- Potency [13]: inactive
- Potency [14]: inactive
- Potency [15]: inactive
- Potency [16]: inactive
- Potency [17]: inactive
- Potency [18]: inactive
- Potency [19]: inactive

Structure (SMILES): Brc1nc2ccccc2s1
- Potency [1]: inactive
- Potency [2]: inactive
- Potency [3]: inactive
- max response [4]: 0.941% (inactive) and 3.88% (inactive)
- Potency [20]: inactive
- Potency [5]: inactive
- Potency [6]: inactive
- Potency [7]: inactive
- Potency [8]: inactive
- Potency [9]: inactive
- Potency [10]: inactive
- Potency [11]: inactive
- Potency [12]: inactive
- Potency [13]: inactive
- Potency [14]: inactive
- Potency [15]: inactive
- Potency [16]: inactive
- Potency [17]: inactive
- Potency [18]: inactive
- Potency [19]: inactive

Structure (SMILES): O=C(O)CCCCCCCCCCCC(=O)O
- Potency [1]: 27.1 µM (active) and inactive
- Potency [2]: inactive
- Potency [3]: inactive
- max response [4]: 7.31% (inactive)
- Potency [20]: inactive
- Potency [5]: inactive
- Potency [6]: inactive
- Potency [7]: inactive
- Potency [8]: 48.2 µM (active) and inactive
- Potency [9]: inactive
- Potency [10]: inactive
- Potency [11]: inactive
- Potency [12]: inactive
- Potency [13]: inactive
- Potency [14]: inactive
- Potency [15]: inactive
- Potency [16]: inactive
- Potency [17]: inactive
- Potency [18]: inactive
- Potency [19]: inactive

Structure (SMILES): CNC[C@H](O)c1ccc(O)c(O)c1
- Potency [1]: inactive
- Potency [2]: inactive
- Potency [3]: inactive
- max response [4]: 2.12% (inactive) and 11.8% (inactive)
- Potency [20]: inactive
- Potency [5]: inactive
- Potency [6]: inactive
- Potency [7]: inactive
- Potency [8]: inactive
- Potency [9]: inactive
- Potency [10]: inactive
- Potency [11]: inactive
- Potency [12]: inactive
- Potency [13]: inactive
- Potency [14]: inactive
- Potency [15]: inactive
- Potency [16]: inactive
- Potency [17]: inactive
- Potency [18]: inactive
- Potency [19]: inactive

Structure (SMILES): CC1(C)C(C=C(Cl)Cl)C1C(=O)OCc1cccc(Oc2ccccc2)c1 (stereo not drawn)
- Potency [1]: inactive
- Potency [2]: inactive
- Potency [3]: inactive
- max response [4]: -20.8% (inactive) and -17.3% (inactive)
- Potency [20]: inactive
- Potency [5]: inactive
- Potency [6]: inactive
- Potency [7]: inactive
- Potency [8]: inactive
- Potency [9]: inactive
- Potency [10]: inactive
- Potency [11]: inactive
- Potency [12]: inactive
- Potency [13]: inactive
- Potency [14]: inactive
- Potency [15]: inactive
- Potency [16]: inactive
- Potency [17]: inactive
- Potency [18]: inactive
- Potency [19]: inactive

Structure (SMILES): Oc1c(Cl)ccc(Cl)c1Cl
- Potency [1]: inactive
- Potency [2]: inactive
- Potency [3]: inactive
- max response [4]: -14% (inactive) and -18.1% (inactive)
- Potency [20]: inactive
- Potency [5]: inactive
- Potency [6]: inactive
- Potency [7]: inactive
- Potency [8]: inactive
- Potency [9]: inactive
- Potency [10]: inactive
- Potency [11]: inactive
- Potency [12]: inactive
- Potency [13]: inactive
- Potency [14]: inactive
- Potency [15]: inactive
- Potency [16]: inactive
- Potency [17]: inactive
- Potency [18]: inactive
- Potency [19]: inactive

Structure (SMILES): NCCOCCO
- Potency [1]: inactive
- Potency [2]: inactive
- Potency [3]: inactive
- max response [4]: 6.45% (inactive) and 5.26% (inactive)
- Potency [20]: inactive
- Potency [5]: inactive
- Potency [6]: inactive
- Potency [7]: inactive
- Potency [8]: inactive
- Potency [9]: inactive
- Potency [10]: inactive
- Potency [11]: inactive
- Potency [12]: inactive
- Potency [13]: inactive
- Potency [14]: inactive
- Potency [15]: inactive
- Potency [16]: inactive
- Potency [17]: inactive
- Potency [18]: inactive
- Potency [19]: inactive
